Several values for one entry are separate records, joined by “and”; a condition that tells them apart may be missing. Equal values may be shown once. Results filed as inconclusive are left out. More than one record can exist for a structure, and the calls need not agree. A number with no mark means an inactive call. Activity calls are given as the source filed them. The call rests on the fitted dose curve; in most records, active means well fitted activation curve with a large enough effect; inconclusive means small, poorly fitted or top-dose-only effect; inactive means no such curve, though single readings can be large or run the other way.
The compounds below were run against Cellular tumor antigen p53 (Homo sapiens) (UniProt P04637) (assay: Primary qHTS for small molecule compounds that upregulate eGFP-tagged delta133p53alpha (in N-terminal) cells. (AID 2060322; further: nearly all actives have a fitted effect of over 75% in size;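 on activation: cells pre-induced with doxycycline then dosed without doxycycline; series mostly up to about 56 µM; 0% = DMSO vehicle and 100% = reference activator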)). Details: NCI-H358 eGFP-delta133p53alpha fluorescence, 24 h; activation: hits give high values.
Sequence of Cellular tumor antigen p53 (Homo sapiens) (P04637 whole entry, looked up): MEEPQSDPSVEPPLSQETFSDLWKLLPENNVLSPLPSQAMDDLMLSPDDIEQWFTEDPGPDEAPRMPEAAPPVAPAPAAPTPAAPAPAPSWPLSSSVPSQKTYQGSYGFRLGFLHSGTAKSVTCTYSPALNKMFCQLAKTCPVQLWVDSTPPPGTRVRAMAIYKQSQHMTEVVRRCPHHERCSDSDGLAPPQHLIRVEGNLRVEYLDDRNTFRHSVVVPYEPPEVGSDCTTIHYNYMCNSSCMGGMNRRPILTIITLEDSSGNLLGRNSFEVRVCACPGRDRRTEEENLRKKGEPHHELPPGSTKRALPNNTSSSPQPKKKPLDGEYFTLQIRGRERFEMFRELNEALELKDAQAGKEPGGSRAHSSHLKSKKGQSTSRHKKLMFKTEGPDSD
Description: Assay Development and Screening Technology
National Center for Advancing Translational Sciences (NCATS),
National Institute of Health (NIH), Rockville, Maryland
Cellular senescence (CS) is one of the hallmarks of aging and age-related diseases. Senescent cells are characterized by an irreversible growth arrest, an increase in senescence-associated beta-galactosidase (SA-beta-gal) activity and p16INK4a expression, an activation of the DNA damage response pathways, and the emergence of a senescence-associated secretory phenotype (SASP).
Delta133p53alpha, a human/primate-specific p53 protein isoform, delays or inhibits the induction of CS and SASP in various types of human cells, including progeria-derived fibroblasts, primary normal astrocytes, and CD8+ T lymphocytes. Induction of delta133p53alpha with small molecule compounds may provide therapeutic opportunities for inhibition of senescence/SASP-associated pathologies in progeria syndromes, astrocyte-mediated neuroprotection in neurodegenerative diseases, and possibly prevention and treatment of a wider range of senescence- and aging-associated diseases.
Here we report the development and validation of a cell-based quantitative high throughput screening (qHTS) assay in 1,536-well format. This qHTS assay uses the NCI-H358 cell line with doxycycline-inducible expression of enhanced green fluorescent protein (eGFP)-tagged delta133p53alpha, which allows efficient and highly quantitative measurement of the protein levels.
PROTOCOL TABLE (as described by Inglese J, Shamu CE and Guy RK. 2007)
SEQUENCE No. (e.g., 1, 2, 3, etc.); […] (e.g., Cells, Incubation, Reagent, etc.); VALUE; DESCRIPTION.
1; Cells; 4uL; 800 doxycycline treated cells / well in doxycycline-free media, 1536-well black, clear-bottom low base Aurora microplates.
2; Compounds; 23 nL; Kalypsis pin tool (Wako) equipped with 1536-well pin heads, 5-azacytidine positive control.
3; Incubation; 24 hr; 37C, 5% CO2; 95% relative humidity.
4; Aspiration; 1x; BioTek EL406 washer dispenser (Agilent).
5; Fixing; 3.5% paraformaldehyde, BioTek EL406 washer dispenser (Agilent).
6; Washing; 1x PBS; BioTek EL406 washer dispenser (Agilent).
7; Nuclei staining; 1:1000 dilution of Hoechst 33342 (Thermofisher), BioTek EL406 washer dispenser (Agilent).
8; Incubation; 20 min; in the dark at room temperature.
9; Washing; 2x, 1x PBS (ThermoFisher), BioTek EL406 washer dispenser (Agilent).
10; Reagent; 10 uL; 1x PBS per well, sealed with clear adhesive tape.
NOTES (numbers refer to sequence numbers above).
1. NCI-H358 cells expressing eGFP-tagged delta133p53alpha were grown in T75 culture flasks and treated with doxycycline for 24h, at 10 ng/ml for eGFP-D133p53a cells (N-terminal cell) and 100 ng/ml for D133p53a-eGFP cells (C-terminal cells). Cells were trypsinized, counted using a Counted 3 Automated Cell Counter (Thermo Fisher), and diluted to a concentration of 200,000 cells/ml. A Multidrop Combi Reagent Dispenser (ThermoFisher) was used to dispense 800 cells/well in […] of doxycycline-free media, into 1536-well black/clear bottom low base plates (AuroraMicroplates).
2. After plating cells, 23 nl of compound library, DMSO vehicle control or positive control (5-azacytidine) were transferred by Pin Tool (Wako). The plate map layout was the same for each plate: (column 1) non-doxycycline treated cells + DMSO vehicle control; (column 2) doxycycline treated cells + DMSO vehicle control baseline; (column 3) doxycycline treated cells + positive control 57.5 uM final concentration 5-azacytidine; (column 4) doxycycline treated cells + serial dilution of 5-azacytidine, 16-point 1:2 titration spanning 1.8 nM to […] final concentration; (columns 5-48) doxycycline treated cells + titration of library compounds.
3. Cells were incubated at 37 °C, 5 % CO2, 95% RH with breathable metal lid for 24h.
4-10. […] After two washes, 10 ul of 1X PBS (Thermo Fisher) was dispensed to each well. Clear adhesive plate seals (VWR) were applied and plates stored at 4 °C.
11. […]
`CC[C@H]1OC(=O)C[C@@H](O)[C@H](C)[C@@H](O[C@@H]2O[C@H](C)[C@@H](O)[C@H](N(C)C)[C@H]2O)[C@@H](CCN2C[C@H](C)C[C@H](C)C2)C[C@@H](C)C(=O)/C=C/C(C)=C/[C@@H]1CO[C@@H]1O[C@H](C)[C@@H](O)[C@@H](OC)[C@H]1OC` showed an activation of -8.59%.
For `CCOC(=O)c1ncn2c1CN(C)C(=O)c1cc(F)ccc1-2`, the activation was -0.975% and -12.6% and 1.77%.
`C/C=C/C=C/C(O)=C1\C(=O)[C@]2(C)C3C(C(=O)CC/C=C/C)=C(O)C4(C)C1[C@]1(C)O[C@@]4(O)[C@@]3(C)O[C@@]12O` showed an activation of 1.53%.
In the case of `NNC(=O)c1ccncc1`, the activation is reported as -11.9% and -4.14%.
`Cc1ccc(-c2c(C(=O)CCl)n(CCCO)c3ncnc(N)c23)cc1` was tested, and the Potency was 12 µM (active).
With `CC(CC(C)O[C@@H]1O[C@H](CO)[C@@H](O)[C@H](O)[C@H]1O)OC(=O)/C=C/c1ccc(O)cc1` (some centres undefined) the activation was 3.82%.
`CC1=C2C[C@@]3(C)[C@@H](CCC[C@@H]3C)C[C@@]2(O)OC1=O` was tested, and the activation was -4.46%.
For `CCOC(=O)C=C[C@H](C[C@@H]1CCNC1=O)NC(=O)[C@@H](CC(=O)[C@@H](NC(=O)c1cc(C)on1)C(C)C)Cc1ccc(F)cc1`, the activation was 17.3%.
For `C[C@@H]1C[C@H]2O[C@@]3(O[C@@H]2C(C)(C)O)C(O)[C@@]2(C)C4CCC5C(C)(C)[C@@H](O[C@H]6OC[C@H](O)[C@@H](O)[C@@H]6O)CC[C@@]56C[C@@]46CC[C@]2(C)C13` (some centres undefined), the activation was -26.7%.
`Nc1cc(C(F)(F)F)c(-c2cc(N3CCOCC3)nc(N3CCOCC3)n2)cn1` was tested, and the Potency was 1.69 µM (active).
`O=C(/C=C/c1ccc(O)cc1)OC[C@H]1O[C@@H](OC(=O)/C=C/c2ccccc2)[C@H](O)[C@@H](O)[C@@H]1O` showed an activation of -1.53%.
Compound `CC1=C[C@@H]2[C@@H]([C@@H](O)C[C@@]3(C)[C@H]2C[C@@H](C)[C@]3(O)C(=O)CO)[C@@]2(C)Cc3cnn(-c4ccccc4)c3C=C12` has an activation of -34.9%.
`CC(=O)Oc1ccc(C(=C2CCCCC2)c2ccc(OC(C)=O)cc2)cc1` was tested, and the activation was 9.6%.
In the case of `CCCCOCCOC(=O)c1cccnc1`, the activation is reported as -10.7%.
`CCN(CC)CCOC(=O)C(c1ccccc1)C1CCCCC1` (centres undefined) gave an activation of 14.2%.
`Cc1cccc(C)c1NC(=O)CN1CCCC1` showed an activation of 10%.
`Cc1cc2c(N3CCCC3)nc(N3CCCC3)nc2n1C` gave an activation of -16.7%.
With `Cc1ccc(Nc2nccc(N(C)c3ccc4c(C)n(C)nc4c3)n2)cc1S(N)(=O)=O` the activation was 13% and -7.12% and -16.1%.
`C[C@@H]1O[C@@H](O[C@@H]2CO[C@@H](O[C@H]3CC[C@@]4(C)C(CC[C@]5(C)C4CC=C4[C@@H]6CC(C)(C)CC[C@]6(C(=O)O[C@@H]6O[C@H](CO)[C@@H](O)[C@H](O)[C@H]6O)CC[C@]45C)[C@]3(C)CO)[C@H](O)[C@H]2O[C@@H]2O[C@H](CO)[C@@H](O)[C@H](O)[C@H]2O)[C@H](O)[C@H](O)[C@H]1O` (some centres undefined) showed an activation of -16.1%.
`C=C1C[C@]23C[C@H]1CC[C@H]2[C@]1(C)CCC[C@@](C)(C(=O)O)[C@H]1[C@@H]3C(=O)O` was tested, and the activation was -8.04%.
For `Cn1c(=O)c(-c2c(Cl)cccc2Cl)cc2cnc(Nc3cccc(C(=O)O)c3)nc21`, the activation was 29.6% and the Potency was 12 µM (active).
With `N=C1N=C(N)c2cc3ccccc3cc21` the Potency was 35.5 µM (active).
With `CCCCN(CCCC)C(=O)CN1C[C@H](c2ccc3c(c2)OCO3)[C@@H](C(=O)O)[C@@H]1c1ccc(OC)cc1` the activation was -2.39% and -6.46%.
In the case of `CC1(C)CC(NC(=O)C(=O)Nc2ccc(Cl)cc2)CC(C)(C)N1`, the activation is reported as 8.11%.
For `Cc1ccc(Sc2cncc3sc(C(N)=O)cc23)cc1`, the activation was -17.7%.
With `C[C@H]1CC[C@@]2(OC1)O[C@H]1CC3C4CC=C5C[C@H](O)C[C@@H](O[C@@H]6O[C@@H](C)[C@H](O)[C@@H](O)[C@H]6O[C@@H]6O[C@@H](C)[C@H](O)[C@@H](O)[C@H]6O)[C@]5(C)C4CC[C@]3(C)[C@H]1[C@@H]2C` (some centres undefined) the activation was -13.7%.
In the case of `Cc1ccccc1C(OCCN(C)C)c1ccccc1` (centres undefined), the activation is reported as 0.562% and -27.9%.
`N#CSCC(=O)O` showed an activation of 1.69%.
`C=C1C(=O)OC2C1CCC(=C)C1CC(OC(C)=O)C(=C)C12` (centres undefined) was tested, and the Potency was 16.9 µM (active).
`CC(=O)OC(C)C(C)(O)C(=O)O[C@@H]1CC[C@]2(C)CC(=O)C(=C(C)C)C[C@H]2[C@]1(C)OC(C)=O` (some centres undefined) gave an activation of 2.29%.
`O=C(Nc1ccc(N2C(=O)[C@@H]3[C@H](C2=O)[C@@H]2C=C[C@H]3C2)c(Cl)c1)c1ccccn1` showed an activation of -11.7%.
For `Cc1cc(C)nc(SCC(=O)Nc2ncc(Cc3cccc4ccccc34)s2)n1`, the activation was -8.11%.
Work on `CC(C(O)/C=C/C(C)(C)O)C1CCC2(C)C3C(=O)C=C4C(CCC(O)C4(C)C)C3(C)CCC12C` (centres undefined) yielded an activation of -22.3%.
`CC(=O)CC1CCC(C(C)C(=O)OCC(O)CO)O1` (centres undefined) gave an activation of -0.763%.
`CCN[C@H]1CN(CCCOC)S(=O)(=O)c2sc(S(N)(=O)=O)cc21` gave an activation of 13%.
`CN(C)C(=O)C(O)C(Cc1ccccc1)NC(=O)c1cc2cc(Cl)ccc2[nH]1` (centres undefined) gave an activation of -1.43%.
In the case of `O=C(C1=CCN2c3c(cccc31)OC[C@H]2CN1CCOCC1)c1cccc2ccccc12`, the activation is reported as 27.7%.
Work on `CC(=O)Oc1cc2c(s1)CCN([C@H](C(=O)C1CC1)c1ccccc1F)C2` yielded an activation of 0.477%.
Potency means the concentration at half of the fitted maximal effect.
